Source: PubChem BioAssay (Tox21)
Where “and” joins values, the source holds several entries; their conditions need not be identical. Equal entries are not always repeated. Records with an inconclusive call do not appear. A call without a number means that no potency is given here. Calls of active or inactive are those of the source. The call rests on the fitted dose curve; in most records, active means well fitted activation curve with a large enough effect in the repeat runs; inconclusive means weak or mixed curves; inactive means no such curve, though single readings can be large or run the other way.

These molecules were tested against Nuclear receptor subfamily 1 group I member 2 (Homo sapiens) (UniProt O75469) (assay: Human pregnane X receptor (PXR) small molecule agonists, qHTS assay (AID 1346982; further: nearly all actives have a fitted effect of over 35% in size)). Settings: PXR-Luc HepG2, CYP3A4 luciferase reporter, 24 h; series mostly up to 92.4 µM.
Description: National Center for Advancing Translational Sciences [NCATS]
NIH Chemical Genomics Center [NCGC]
U.S. Environmental Protection Agency [EPA]
National Institutes of Environmental Health Sciences [NIEHS]
National Toxicology Program [NTP]
The human pregnane X receptor (hPXR) regulates the expression of several drug metabolizing enzymes and induction of these proteins is a major mechanism for developing drug resistance in cancer. One such key enzyme catalyzing the drug metabolism is cytochrome P450 3A4 (CYP3A4). Changes in CYP3A4 expression affect drug metabolism, thereby reducing the therapeutic efficacy and altering toxicological response to a drug and which finally causes adverse drug interaction. To screen Tox21 libraries for compounds that activate hPXR-mediated CYP3A4 gene expression, PXR-Luc HepG2 cells were used.
PXR-Luc HepG2 cells were dispensed at 2,000 per well in 5uL of assay medium containing 5% charcoal-stripped FBS into white solid bottom 1536-well plates (Corning Life Sciences, Corning, NY) using a Multidrop Combi (Thermo Scientific, Waltham, MA) dispenser. The assay plates were incubated at 37 C and 5% CO2 for 5hr, and then 23nL of compounds dissolved in DMSO and positive control were transferred using a Pintool station (Wako, San Diego, CA). The assay plates were incubated at 37C and 5% CO2 for 24hr. For luciferase read, 4uL of ONE-Glo reagent (Promega Corporation, Madison, WI) was added to each well of the assay plates using Flying Reagent Dispenser (FRD, Aurora Discovery, San Diego, CA) and incubated the assay plates at room temperature for 30min. The luminescence signal was quantified using a ViewLux plate reader (Perkin Elmer, Shelton, CT).
Potency means the concentration at half of the fitted maximal effect.

Nuclear receptor subfamily 1 group I member 2 (Homo sapiens), sequence (O75469 whole entry, looked up): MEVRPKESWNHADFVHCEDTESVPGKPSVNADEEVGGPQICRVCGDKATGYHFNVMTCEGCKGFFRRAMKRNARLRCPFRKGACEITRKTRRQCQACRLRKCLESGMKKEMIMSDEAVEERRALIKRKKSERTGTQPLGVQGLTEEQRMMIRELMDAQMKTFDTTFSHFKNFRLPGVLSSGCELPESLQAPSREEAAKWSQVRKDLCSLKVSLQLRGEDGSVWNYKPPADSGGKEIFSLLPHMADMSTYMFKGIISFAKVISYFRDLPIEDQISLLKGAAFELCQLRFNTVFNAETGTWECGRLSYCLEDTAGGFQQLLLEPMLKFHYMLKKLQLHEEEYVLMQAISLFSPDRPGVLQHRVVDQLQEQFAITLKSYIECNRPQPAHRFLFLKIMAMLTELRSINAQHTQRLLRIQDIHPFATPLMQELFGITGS

| SMILES | Potency |
| --- | --- |
| Cc1ccccc1N=Nc1ccc(N=Nc2c(O)ccc3ccccc23)c(C)c1 | inactive |
| CCCCOc1ccc(CC(=O)NO)cc1 | inactive |
| N#Cc1cc2ccccc2c2ccccc12 | 61.4 µM (active) |
| CCCC[C@H]1CN(CC2CCOCC2)C(=O)OC12CCN(C1(C)CCN(C(=O)c3c(C)ncnc3C)CC1)CC2 | inactive |
| Oc1ccc(O)c2c(O)cccc12 | inactive |
| OCCC1CCCCN1 (stereo not given) | inactive |
| O=C(/C=C/c1ccc(O)c(O)c1)O[C@@H]1C[C@](O)(C(=O)O)C[C@@H](O)[C@H]1O | inactive |
| C=CC[N+]1([C@H]2C[C@H]3[C@@H]4CC[C@H]5C[C@H](OC(C)=O)[C@@H](N6CCCCC6)C[C@]5(C)[C@H]4CC[C@]3(C)[C@H]2OC(=O)CC)CCCCC1 | inactive |
| O=c1c2ccccc2nnn1CCl | 61.1 µM (active) |
| COc1cc(C(C)(C)C)c(O)c(C(C)(C)C)c1 | inactive |
| O=C(NN1CCCC1)NS(=O)(=O)c1ccc(Cl)cc1 | inactive |
| C=C(C)C(=O)OCCOc1ccccc1 | inactive |
| C[C@H](CCC(=O)O)[C@H]1CC[C@H]2[C@@H]3[C@H](O)C[C@@H]4C[C@H](O)CC[C@]4(C)[C@H]3CC[C@]12C | inactive |
| O=[N+]([O-])c1cc[n+]([O-])cc1 | inactive |
| CCCOc1ccc2nc(NC(=O)OC)[nH]c2c1 | 3.76 µM (active) |
| O=C(O)Cn1c(C(=O)Nc2nc(-c3ccccc3Cl)cs2)cc2ccccc21 | 26.6 µM (active) |
| CCOc1cc(OCC)c(C(=O)CCC(=O)O)cc1OCC | inactive |
| CN(C)CCCNCCCN | inactive |
| Cc1cc(CC(=O)O)c(C)n1-c1ccc(Cl)cc1 | inactive |
| Oc1ccc(Cc2ccccc2)cc1 | 56.6 µM (active) |

| SMILES | Potency |
| --- | --- |
| Nc1cnn([C@@H]2O[C@H](CO)[C@@H](O)[C@H]2O)c(=O)n1 | inactive |
| CCCCC(CC)(CO)CO | inactive |
| C#CCOC(=O)[C@@H](C)Oc1ccc(Oc2ncc(Cl)cc2F)cc1 | inactive |
| CN1CCN(C2=Nc3cc(Cl)ccc3Nc3ccccc32)CC1 | inactive |
| C1=Cc2ccccc2C1 | inactive |
| CCCC(=O)OCC | inactive |
| O=C1[C@H](CC[C@H](O)c2ccc(F)cc2)[C@@H](c2ccc(O)cc2)N1c1ccc(F)cc1 | 29.8 µM (active) |
| O=C(CC(=O)c1ccccc1)c1ccccc1 | 65.7 µM (active) |
| Cn1c(NCCN(CCO)CCCc2ccc([N+](=O)[O-])cc2)cc(=O)n(C)c1=O | inactive |
| CCCc1ccccc1 | inactive |
| Cn1sccc1=O | 30.6 µM (active) and 61.1 µM (active) |
| O=C(NS(=O)(=O)/C=C/c1cccs1)c1ccc(F)cc1Br | 30.6 µM (active) |
| CC(O)C1CCCCC1 (stereo not given) | inactive |
| O=C(O)COC(=O)Cc1ccccc1Nc1c(Cl)cccc1Cl | inactive |
| Cn1c(=O)c2c(ncn2CC(O)CO)n(C)c1=O (stereo not given) | inactive |
| CCCCCCCCC(CO)CCCCCC (stereo not given) | inactive |
| CC(=O)/C(C)=C/C1C(C)=CCCC1(C)C (stereo not given) | inactive |
| NC(=S)N/N=C/c1cccnc1 | inactive |
| CC(C)CC=O | inactive |
| O=C(c1ccc(O)cc1)c1ccc(O)cc1 | 54.5 µM (active) |
